Results published in PubChem BioAssay (EPA / NIEHS).
Results filed as inconclusive are left out. The source made the active and inactive calls. Rule for the calls, unless noted: active = hit-call score of the fitted dose curve at least 0.9, where 1 is the maximum; inconclusive = response in the unintended direction; inactive = score below 0.9.

Legend:
[1] = TOX21_p53_BLA_p2_viability: Viability Assessment in the Tox21 HCT-116 p53 Agonism Beta-lactamase Assay, Phase 2 (AID 2283591);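 note: actives lower the ATP signal meaning cytotoxicity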
Method in brief: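 HCT116 p53-bla cells, 4000/well, dosed after 5 h plating (217-fold dilution of DMSO stocks) and incubated 16 h at 37C. Viability taken as cellular ATP by CellTiter-Glo luminescence after 30 min RT; signal loss marks cytotoxicity.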

[2] = target: Cellular tumor antigen p53 (Homo sapiens) (UniProt P04637); assay: TOX21_p53_BLA_p2_ratio: Tox21 HCT-116 p53 Agonism Beta-lactamase Assay, Ratio, Phase 2 (AID 2283592)
Cellular tumor antigen p53 (Homo sapiens), sequence (P04637 whole entry, looked up): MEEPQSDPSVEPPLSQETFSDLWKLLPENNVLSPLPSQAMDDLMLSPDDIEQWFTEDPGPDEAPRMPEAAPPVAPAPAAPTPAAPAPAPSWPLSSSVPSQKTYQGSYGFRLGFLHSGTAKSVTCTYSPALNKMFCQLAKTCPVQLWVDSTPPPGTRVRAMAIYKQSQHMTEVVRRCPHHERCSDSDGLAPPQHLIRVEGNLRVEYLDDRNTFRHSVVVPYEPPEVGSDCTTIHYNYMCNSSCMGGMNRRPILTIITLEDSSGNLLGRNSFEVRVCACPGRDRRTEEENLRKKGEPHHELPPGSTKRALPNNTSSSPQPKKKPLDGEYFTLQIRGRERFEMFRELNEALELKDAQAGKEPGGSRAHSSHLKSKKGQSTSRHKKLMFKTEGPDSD
Method in brief: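 HCT116 p53-bla; 4000 cells/well; 5 h pre-incubation; cpd in DMSO, 217-fold dilution; 16 h 37C/5% CO2; CCF4-AM 2 h RT; Ex 405, Em 460/530 ratio; DMSO = baseline; positive fitting direction.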

[3] = TOX21_p53_BLA_p3_viability: Viability Assessment in the Tox21 HCT-116 p53 Agonism Beta-lactamase Assay, Phase 3 (AID 2283593);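 note: cells exposed to compound for 16 h before reading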
Method in brief: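 HCT116 cells, 4000/well, dosed 5 h after plating by pin transfer (217-fold dilution from DMSO stock) and incubated 16 h at 37C, 5% CO2. Viability read as ATP luminescence with CellTiter-Glo after 30 min at room temperature.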

[4] = target: Cellular tumor antigen p53 (Homo sapiens) (UniProt P04637); assay: TOX21_p53_BLA_p5_ratio: Tox21 HCT-116 p53 Agonism Beta-lactamase Assay, Ratio, Phase 5 (AID 2283599)
Method in brief: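 HCT-116 p53-bla cells (4000/well) plated 5 h, dosed with compound (217-fold DMSO dilution) for 16 h at 37 C; CCF4-AM substrate 2 h at room temperature. Activity is the 460/530 nm emission ratio (405 nm excitation), fitted in gain-of-signal direction versus DMSO.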

[5] = TOX21_p53_BLA_p5_viability: Viability Assessment in the Tox21 HCT-116 p53 Agonism Beta-lactamase Assay, Phase 5 (AID 2283600)
Method in brief: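 4000 cells/well; 5 h pre-incubation; DMSO compounds pin-transferred, 217-fold dilution; 16 h, 37C/5% CO2; CCF4-AM 2 h RT; CellTiter-Glo 30 min RT; luminescence.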

[6] = target: Cellular tumor antigen p53 (Homo sapiens) (UniProt P04637); assay: TOX21_p53_BLA_p4_ratio: Tox21 HCT-116 p53 Agonism Beta-lactamase Assay, Ratio, Phase 4 (AID 2283601)
Method in brief: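 HCT-116 p53 beta-lactamase reporter cells (4000/well) preincubated 5 h, then compound (217-fold dilution of DMSO stock) for 16 h at 37C. CCF4-AM substrate added 2 h at room temperature; 460/530 nm emission ratio fitted upward versus DMSO.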

[7] = target: Cellular tumor antigen p53 (Homo sapiens) (UniProt P04637); assay: TOX21_p53_BLA_p3_ratio: Tox21 HCT-116 p53 Agonism Beta-lactamase Assay, Ratio, Phase 3 (AID 2283596)
Method in brief: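 HCT116 p53-bla cells (4000/well) given compound in DMSO (217-fold dilution) after 5 h, incubated 16 h at 37C. CCF4-AM substrate 2 h at room temperature; 460/530 nm emission ratio, gain fitted against DMSO.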

[8] = TOX21_p53_BLA_p4_viability: Viability Assessment in the Tox21 HCT-116 p53 Agonism Beta-lactamase Assay, Phase 4 (AID 2283597);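 note: hits lower the luminescence signal meaning cytotoxicity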
Method in brief: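 Cells plated, 5 h pre-incubation; DMSO compounds pinned (217-fold dilution); 16 h, 37C/5% CO2; CCF4-AM 2 h RT; CellTiter-Glo 30 min RT; luminescence read.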

PGR (gene 5241) [9] = target: PGR (gene 5241) (UniProt P06401); assay: TOX21_PR_BLA_Followup_Antagonist_ratio: Tox21 HEK293 Progesterone Receptor (PR) Antagonism Beta-lactamase Follow-Up Assay, Ratio (AID 2283934);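 note: PR-UAS-bla HEK293T cells stimulated with 1 nM R5020 agonist for 16 hr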
PGR (gene 5241), sequence (P06401 whole entry, looked up): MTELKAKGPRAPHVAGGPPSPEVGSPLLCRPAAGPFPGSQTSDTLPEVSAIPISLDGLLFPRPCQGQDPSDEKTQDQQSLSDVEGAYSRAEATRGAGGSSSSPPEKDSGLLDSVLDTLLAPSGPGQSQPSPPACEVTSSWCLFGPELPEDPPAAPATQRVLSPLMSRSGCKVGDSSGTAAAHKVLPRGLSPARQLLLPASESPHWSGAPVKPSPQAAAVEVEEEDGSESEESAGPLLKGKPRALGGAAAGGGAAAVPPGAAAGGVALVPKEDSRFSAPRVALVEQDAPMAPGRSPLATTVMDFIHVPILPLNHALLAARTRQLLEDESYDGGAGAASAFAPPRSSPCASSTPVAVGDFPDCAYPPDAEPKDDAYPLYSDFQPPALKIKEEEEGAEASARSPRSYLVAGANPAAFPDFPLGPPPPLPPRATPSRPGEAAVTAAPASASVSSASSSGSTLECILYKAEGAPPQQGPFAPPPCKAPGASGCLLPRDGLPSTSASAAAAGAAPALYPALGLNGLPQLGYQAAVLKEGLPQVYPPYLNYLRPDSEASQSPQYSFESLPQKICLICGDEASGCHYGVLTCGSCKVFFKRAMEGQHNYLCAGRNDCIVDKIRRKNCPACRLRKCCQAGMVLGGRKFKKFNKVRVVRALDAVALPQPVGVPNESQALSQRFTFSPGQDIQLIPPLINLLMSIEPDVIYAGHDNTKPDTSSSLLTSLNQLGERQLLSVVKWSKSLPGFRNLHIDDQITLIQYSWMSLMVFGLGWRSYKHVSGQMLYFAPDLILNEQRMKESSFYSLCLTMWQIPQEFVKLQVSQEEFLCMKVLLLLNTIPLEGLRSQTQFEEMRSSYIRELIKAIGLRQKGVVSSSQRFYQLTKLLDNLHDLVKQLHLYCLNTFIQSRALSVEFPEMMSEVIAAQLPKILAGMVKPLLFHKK
Method in brief: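 Antagonist mode used 1 nM R5020 (final) as agonist on a beta-lactamase reporter line in HEK293T cells. Activity was taken from the substrate cleavage ratio after 16 hr exposure.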

[10] = TOX21_PR_BLA_Followup_Agonist_viability: Viability Assessment in the Tox21 HEK293 Progesterone Receptor (PR) Agonism Beta-lactamase Follow-Up Assay (AID 2283935);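 note: signal loss means lower viability so actives are cytotoxic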
Method in brief: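 Multiplexed viability counter-screen: ATP-coupled luciferase signal measured after 30 min at room temperature, following 16 hr compound treatment of PR-UAS-bla HEK293T cells grown in charcoal-stripped serum.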

[11] = TOX21_PR_BLA_Followup_Antagonist_viability: Viability Assessment in the Tox21 HEK293 Progesterone Receptor (PR) Antagonism Beta-lactamase Follow-Up Assay (AID 2283936);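 note: hits lower the luminescence signal meaning cytotoxicity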
Method in brief: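 PR-UAS-bla HEK293T cells (3,000/well, 2% charcoal-stripped FBS) given compound plus R5020 agonist, 16 h at 37C. CellTiter-Glo added after bla read, 30 min at room temperature; luminescence loss indicates cytotoxicity.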

PGR (gene 5241) [12] = target: PGR (gene 5241) (UniProt P06401); assay: TOX21_PR_LUC_Followup_Antagonist: Tox21 HEK293 Progesterone Receptor (PR) Antagonism Luciferase Follow-Up Assay (AID 2283938);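 note: curve fitted upward as signal gain over DMSO baseline despite antagonist label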
Method in brief: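 Cells are grown 5 days in charcoal-stripped-FBS assay medium, plated, left 5 h, then dosed with compound and incubated 16 h. ONE-Glo reagent is added and luminescence read after 30 min.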

[13] = TOX21_PR_LUC_Followup_Antagonist_viability: Viability Assessment in the Tox21 HEK293 Progesterone Receptor (PR) Antagonism Luciferase Follow-Up Assay (AID 2283940)
Method in brief: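 Cellular ATP, measured with luciferase-coupled CellTiter-Glo, served as the viability endpoint after HEK293-PR-A-luc cells were exposed to test compounds for 16 h at 37C.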

[14] = TOX21_PR_LUC_Followup_Agonist_viability: Viability Assessment in the Tox21 HEK293 Progesterone Receptor (PR) Agonism Luciferase Follow-Up Assay (AID 2283941);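 note: loss of signal means cytotoxicity so actives lower viability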
Method in brief: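 Luminescent ATP quantitation (CellTiter-Glo) serves as the read-out; a drop flags cytotoxic compounds. Cells are HEK293-PR-A-luc grown in 10% charcoal-stripped FBS, plated 3,000/well, and exposed to compound for 16 h.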

[15] = CCTE_Harrill_HTTr_Viability_MCF7: CCTE's 6-hour Cell Viability Assessment for the High-Throughput Transcriptomics (HTTr) Platform, in MCF-7 cells cultured in DMEM + 10% fetal bovine serum, Harrill Lab (AID 2284010; active = hit-call score of the fitted dose curve at least 0.9, where 1 is the maximum; inactive = score below 0.9)
Method in brief: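 Viability measured through PI dye exclusion by high-content imaging at 6 h post-dosing.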

[16] = CCTE_Harrill_HTTr_Apoptosis_MCF7: CCTE's 6-hour Apoptosis Assessment for the High-Throughput Transcriptomics (HTTr) Platform, in MCF-7 cells cultured in DMEM + 10% fetal bovine serum, Harrill Lab (AID 2284011; active = hit-call score of the fitted dose curve at least 0.9, where 1 is the maximum; inactive = score below 0.9)
Method in brief: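 MCF-7 (DMEM + 10% FBS), 384-well; 8-pt dilution series, 6 h chemical exposure; caspase-3/7 activation via CellEvent Caspase 3/7 Green, HCI; bidirectional fit vs DMSO.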

[17] = CCTE_Harrill_HTTr_CellCount_MCF7: CCTE's Cell Proliferation Assessment for the High-Throughput Transcriptomics (HTTr) Platform, Harrill Lab (AID 2284012);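 note: count of Hoechst-stained nuclei per well by high-content imaging in MCF-7 cells; cells exposed to compound for six hours; intended direction is loss of nuclei count meaning fewer cells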
Method in brief: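 Nuclei counting (Hoechst, high content imaging) in MCF-7 after a 6 h treatment at eight concentrations. Activity fitted bidirectionally, DMSO as negative control.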

[18] = target: Thyroid hormone receptor alpha (Rattus norvegicus) + Thyroid hormone receptor beta (Rattus norvegicus) (UniProt P18113+P63059); assay: TOX21_TR_LUC_GH3_Antagonist_Followup: Tox21 GH3 Thyroid Hormone Receptor Antagonism Luciferase Follow-Up Assay (AID 2283942)
Method in brief: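 Antagonist mode: GH3 cells seeded 1,500/well, compounds at 15 concentrations (92 uM to 5nM final) plus T3 at 1.0 nM final, 24 h at 37C. Luciferase read with ONE-Glo after 30 min at room temperature.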

THRA (gene 7067) = THRA (gene 7067) (UniProt P10827); assay: TOX21_TRA_COA_Antagonist_Followup_ratio: Tox21 Thyroid Hormone Receptor alpha Antagonism through Coactivator Recruitment Follow-Up Assay, Ratio (AID 2283953)
THRA (gene 7067), sequence (P10827 whole entry, looked up, the tested form may be a part): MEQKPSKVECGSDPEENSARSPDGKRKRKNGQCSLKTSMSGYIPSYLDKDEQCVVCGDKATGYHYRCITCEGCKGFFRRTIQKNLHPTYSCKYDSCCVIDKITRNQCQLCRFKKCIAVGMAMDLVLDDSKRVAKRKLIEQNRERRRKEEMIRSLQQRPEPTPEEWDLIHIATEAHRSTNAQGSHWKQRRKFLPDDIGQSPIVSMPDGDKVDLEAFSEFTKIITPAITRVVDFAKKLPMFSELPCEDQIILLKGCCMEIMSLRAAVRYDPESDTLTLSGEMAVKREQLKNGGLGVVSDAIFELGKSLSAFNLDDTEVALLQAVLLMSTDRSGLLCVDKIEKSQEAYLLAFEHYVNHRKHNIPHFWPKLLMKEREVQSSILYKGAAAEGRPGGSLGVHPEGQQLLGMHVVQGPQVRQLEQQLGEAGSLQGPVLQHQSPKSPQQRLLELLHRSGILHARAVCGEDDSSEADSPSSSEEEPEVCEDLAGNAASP
Method in brief: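 This follow-up to the GH3 luciferase screen checks specificity in a cell-free format. It measures SRC-2 coactivator peptide binding to TRα LBD by TR-FRET and scores loss of ratio signal relative to DMSO.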

THRB (gene 7068) = THRB (gene 7068) (UniProt P10828); assay: TOX21_TRB_COA_Antagonist_Followup_ratio: Tox21 Thyroid Hormone Receptor beta Antagonism through Coactivator Recruitment Follow-Up Assay, Ratio (AID 2283967)
THRB (gene 7068), sequence (P10828 whole entry, looked up, the tested form may be a part): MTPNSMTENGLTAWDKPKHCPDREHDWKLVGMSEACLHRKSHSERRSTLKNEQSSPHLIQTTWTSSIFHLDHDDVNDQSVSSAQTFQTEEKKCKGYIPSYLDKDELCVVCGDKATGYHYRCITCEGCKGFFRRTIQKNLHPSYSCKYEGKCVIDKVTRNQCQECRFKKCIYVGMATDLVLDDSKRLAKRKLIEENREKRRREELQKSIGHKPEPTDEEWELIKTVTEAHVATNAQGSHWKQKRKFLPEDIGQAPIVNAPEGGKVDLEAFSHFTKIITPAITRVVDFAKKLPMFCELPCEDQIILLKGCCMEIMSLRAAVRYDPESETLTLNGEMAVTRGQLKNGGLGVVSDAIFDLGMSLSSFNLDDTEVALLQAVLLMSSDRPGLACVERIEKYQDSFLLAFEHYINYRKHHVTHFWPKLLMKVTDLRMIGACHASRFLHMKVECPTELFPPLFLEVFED
Method in brief: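 Cell-free TR-FRET: GST-TRb LBD (5.0 nM) with fluorescein-SRC-2 peptide (200 nM) and Tb anti-GST antibody (2 nM), 0.10% BSA. 520:495 nm emission ratio normalized to DMSO (0%) and T3 (100%).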

[19] = target: Retinoic acid receptor RXR-alpha (Homo sapiens) (UniProt P19793); assay: TOX21_TR_RXR_BLA_Antagonist_Followup_ratio: Tox21 Thyroid Hormone Receptor beta Retinoid X Receptor alpha (RXRa) Antagonism Beta-lactamase (BLA) Follow-Up Assay, Ratio (AID 2283972)
Retinoic acid receptor RXR-alpha (Homo sapiens), sequence (P19793 whole entry, looked up): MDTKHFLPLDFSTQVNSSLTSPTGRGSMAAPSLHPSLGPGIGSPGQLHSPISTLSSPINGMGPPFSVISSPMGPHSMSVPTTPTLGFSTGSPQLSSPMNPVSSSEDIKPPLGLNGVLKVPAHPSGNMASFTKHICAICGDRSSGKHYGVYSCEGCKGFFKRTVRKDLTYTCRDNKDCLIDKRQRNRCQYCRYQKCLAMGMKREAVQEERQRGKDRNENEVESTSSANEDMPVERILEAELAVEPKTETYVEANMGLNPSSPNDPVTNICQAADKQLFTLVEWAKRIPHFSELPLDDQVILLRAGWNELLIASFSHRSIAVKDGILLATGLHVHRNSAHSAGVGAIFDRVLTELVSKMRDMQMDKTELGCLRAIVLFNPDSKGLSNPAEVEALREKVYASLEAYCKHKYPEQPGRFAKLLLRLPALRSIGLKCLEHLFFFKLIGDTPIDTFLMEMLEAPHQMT
Method in brief: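 HEK293T RXRa-bla, 2% charcoal-stripped FBS medium, 16 h compound exposure at 37C, qHTS 11 conc x3. CCF4 FRET ratio ch2/ch1 (460:530), DMSO = baseline, loss-of-signal fit.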

[20] = TOX21_TR_RXR_BLA_Antagonist_Followup_viability: Viability Assessment in the Tox21 Thyroid Hormone Receptor beta Retinoid X Receptor alpha (RXRa) Antagonism Beta-lactamase (BLA) Follow-Up Assay (AID 2283979)
Method in brief: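 RXRa-bla HEK293T cells (2,500/well, phenol red-free DMEM, 2% charcoal-stripped FBS) were attached 5 h, then exposed to compounds at 11 concentrations in triplicate for 16 h at 37C. Viability measured by CellTiter-Glo ATP luminescence, bidirectional fitting versus DMSO.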

SMILES: CCCC[P+](CC)(CCCC)CCCC (tested in a mixture with another compound)
- outcome [1]: inactive
- outcome [2]: inactive
- outcome [3]: inactive
- outcome [4]: inactive
- outcome [5]: inactive
- outcome [6]: inactive

SMILES: Nc1nc(N)c(N)c(N)n1
- outcome [1]: inactive
- outcome [2]: inactive
- outcome [7]: inactive
- outcome [8]: inactive

SMILES: COc1cc(C[C@H](C)N)c(OC)cc1Br
- outcome [1]: inactive
- outcome [2]: inactive
- outcome [3]: inactive
- outcome [4]: inactive
- outcome [6]: inactive

SMILES: O=C1CN=C(c2ccccc2)c2cc(Cl)ccc2N1
- outcome [1]: inactive
- outcome [2]: inactive
- outcome [7]: inactive
- outcome [8]: inactive

SMILES: SCc1ccccc1
- outcome [1]: inactive
- outcome [2]: inactive
- outcome [3]: inactive
- outcome [4]: inactive

SMILES: Cc1cc(C)c(C(=O)P(=O)(C(=O)c2c(C)cc(C)cc2C)c2ccccc2)c(C)c1
- outcome [1]: inactive
- outcome [2]: inactive
- outcome [3]: inactive
- outcome [4]: inactive
- outcome [6]: inactive

SMILES: O=[N+]([O-])c1ccc2ccc3cccc4ccc1c2c34
- outcome [1]: inactive
- outcome [2]: inactive
- outcome [3]: inactive
- outcome [4]: inactive
- outcome [5]: inactive
- outcome [6]: inactive
- AC50 (PGR (gene 5241) [9]): 12.2 µM (active)
- outcome [10]: inactive
- outcome [11]: inactive
- AC50 (PGR (gene 5241) [12]): 13 µM (active)
- outcome [13]: inactive
- outcome [14]: inactive

SMILES: Cc1cccc2sc3nncn3c12
- outcome [1]: inactive
- outcome [2]: inactive
- outcome [3]: inactive
- outcome [4]: inactive
- outcome [6]: inactive
- outcome [15]: inactive
- outcome [16]: inactive
- outcome [17]: inactive

SMILES: CCC(COC(=O)c1cc(OC)c(OC)c(OC)c1)(c1ccccc1)N(C)C (configuration not stated)
- outcome [1]: inactive
- outcome [2]: inactive
- outcome [3]: inactive
- outcome [5]: inactive
- outcome [6]: inactive
- outcome [18]: inactive
- outcome (THRA (gene 7067)): inactive
- outcome (THRB (gene 7068)): inactive
- outcome [19]: inactive
- outcome [20]: inactive

SMILES: O=C(Cl)OCc1ccccc1
- outcome [1]: inactive
- outcome [2]: inactive
- outcome [3]: inactive
- outcome [4]: inactive
- outcome [6]: inactive

SMILES: CC(=O)OCC1=C(C(=O)O)N2C(=O)[C@@H](N)[C@H]2SC1
- outcome [1]: inactive
- outcome [2]: inactive
- outcome [3]: inactive
- outcome [4]: inactive
